In PubChem BioAssay:
Calls of active or inactive are those of the source. Rule as the data show it, unless noted: active = inhibition above about 80%; inactive = the rest.

Experiments:
[1] = growth inhibition, single agent or in combination, cell-based, chromothripsis tumors, cisplatin or BGB combos (AID 1671449); settings: LFS_MB_P medulloblastoma cells;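 also: cells exposed for 96 hours; 0% = vehicle DMSO and 100% = killing by high DMSO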
[2] = growth inhibition, single agent and combos, cell-based, chromothripsis tumors, cisplatin or BGB combos (AID 1671450); settings: HDN33 neuroblastoma cells, stronger effect = higher value;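 also: cells exposed to compound for four days; 0% = vehicle DMSO and 100% = cell killing by high DMSO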
[3] = growth inhibition, single agents and combos, ICB984, cell-based, cisplatin or BGB combos, synergistic combos for chromothripsis tumors (AID 1671451; call rule not given here;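 also: cells exposed for 96 hours before readout; 0% = vehicle DMSO and 100% = killing by high DMSO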); settings: ICB984 medulloblastoma cells, drug combinations, stronger effect = higher value
[4] = growth inhibition, single agents and combos, LFS_MB_1R, cell-based, cisplatin or BGB combos, synergistic combos for chromothripsis tumors (AID 1671452); settings: LFS_MB_1R medulloblastoma cells, stronger effect = higher value;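 also: cells exposed for 96 hours before readout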
[5] = growth inhibition, single agents and combos, HTB85, cell-based, BGB or cisplatin IC20 combos, synergistic combos for chromothripsis tumors (AID 1671453); settings: HTB85 osteosarcoma cells, drug combinations, stronger effect = higher value;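 also: cells exposed for 96 hours before readout; 0% = vehicle DMSO and 100% = high DMSO killing control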
[6] = growth inhibition, single agents and combos, CRL2098, cell-based, BGB or cisplatin IC20 combos, synergistic combos for chromothripsis tumors (AID 1671454); settings: CRL2098 osteosarcoma cells, drug combinations, stronger effect = higher value;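 also: cells exposed for 96 h before readout; 0% = vehicle DMSO and 100% = killing by high DMSO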
[7] = growth inhibition, single agents and combos, HD-MB03, cell-based, BGB or cisplatin IC20 combos, synergistic combos for chromothripsis tumors (AID 1671455; in the data active = inhibition above about 83%;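 also: 0% = vehicle DMSO and 100% = high DMSO as cytotoxic control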); settings: HD-MB03 medulloblastoma cells, stronger effect = higher value
[8] = growth inhibition, single agents and combos, UWB1.289, cell-based, BGB or cisplatin combos, synergistic combos for chromothripsis tumors (AID 1671456); settings: UWB1.289 ovarian carcinoma cells, stronger effect = higher value;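 also: cells exposed to compound for four days; 0% = vehicle DMSO and 100% = killing by high DMSO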
[9] = growth inhibition, single agents and combos, LFS_MB_2R, cell-based, cisplatin combos, synergistic combos for chromothripsis tumors (AID 1671457); settings: LFS_MB_2R medulloblastoma cells, stronger effect = higher value;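 also: cells exposed to compound for four days before readout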
[10] = growth inhibition, MDA-MB-436, cell-based, BGB or cisplatin combos, synergistic combos for chromothripsis tumors (AID 1671458; call rule not given here;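 also: cells exposed for 96 hours; 0% = vehicle DMSO and 100% = killing by high DMSO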); settings: MDA-MB-436 breast carcinoma growth inhibition, drug combinations, stronger effect = higher value
[11] = UWB1.289_BRCA1 ovarian cancer growth, cell-based, BGB or cisplatin combinations (AID 1671459); settings: UWB1.289 BRCA1 ovarian carcinoma, drug combinations, stronger effect = higher value
[12] = drug combination toxicity in non-malignant astrocytes – cell-based, BGB or cisplatin IC20 combos, cytotoxicity control for chromothriptic childhood tumor combination screen (AID 1671460); settings: Human astrocytes, viability inhibition, drug combinations, at 0.5 µM, stronger effect = higher value;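 also: cells exposed to compounds for 96 hours before viability readout; 0% = vehicle and 100% = killing control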
[13] = BT084 cell growth, single and combined drugs, ICGC_MB145, cisplatin and BGB IC40 combos (AID 1671461); settings: BT084 medulloblastoma cells, drug combinations, stronger effect = higher value;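 also: cells exposed to drugs for 96 hours; 0% = vehicle DMSO and 100% = high DMSO full killing control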
[14] = RCMB18 cell growth, single agent and combined, cisplatin and BGB IC40 combos (AID 1671462); settings: RCMB18 medulloblastoma cells, stronger effect = higher value;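 also: cells exposed to compound for four days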
[15] = CRL1545 cell growth, single agent and combined, cisplatin and BGB IC20 combos (AID 1671464); settings: CRL1545 osteosarcoma cells, stronger effect = higher value;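 also: cells exposed to compound for 96 hours before readout; 0% = vehicle DMSO and 100% = high DMSO killing control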
[16] = measured here: combination with BGB IC40, at 0.05 µM
[17] = measured here: with BGB IC20 combination, at 0.5 µM
[18] = measured here: with cisplatin IC20 combination, at 0.5 µM
[19] = measured here: combination with cisplatin, at 0.5 µM
[20] = measured here: combination with cisplatin, at 5 µM

For C#CCC(CCCCCC)C(=O)O (stereo not drawn), the inhibition ([1]; at 0.5 µM, stronger effect = higher value) was 5.69% (inactive), the inhibition ([1]; measured here: combination with BGB IC20, at 0.005 µM) was 3.1% and the inhibition ([1]; measured here: combination with BGB IC40, at 0.005 µM) was 30.2%. The inhibition [1, 16] was 36.1%, the inhibition ([1]; measured here: combination with cisplatin, at 0.5 µM, stronger effect = higher value) was 3.27% and the inhibition ([1]; measured here: combination with cisplatin, at 5 µM, stronger effect = higher value) was -9.45%. For the same compound, the inhibition ([2]; BGB combo, at 5 µM) was 13.8%, the inhibition ([2]; at 0.5 µM) was 8.32% (inactive) and the inhibition ([2]; cisplatin combo, at 5 µM) was -0.039%. The inhibition [2, 17] was 10.2%, the inhibition [2, 18] was -1.96% and the inhibition ([2]; single agent, at 5 µM) was -0.563%. The inhibition ([3]; BGB IC20 combo, at 0.005 µM) was -2.69%, the inhibition ([3]; BGB IC40 combo, at 0.005 µM) was -16% and the inhibition ([3]; BGB IC40 combo, at 0.05 µM) was -11.6%. For the same compound, the inhibition ([3]; at 0.5 µM) was -6.37% (inactive), the inhibition ([3]; cisplatin combo, at 0.05 µM) was -16% and the inhibition ([3]; cisplatin combo, at 0.5 µM) was -14.1%. The inhibition ([3]; cisplatin combo, at 5 µM) was -27.6%, the inhibition ([3]; measured here: 5 uM single agent, at 5 µM) was -4.43% and the inhibition ([4]; at 0.5 µM) was 3.82% (inactive). It also gave an inhibition [4, 16] of -10%, an inhibition [4, 19] of -6.41% and an inhibition [4, 20] of 2.32%. For the same compound, the inhibition ([5]; at 0.5 µM) was 6.28% (inactive), the inhibition ([5]; measured here: with BGB IC20, at 0.5 µM) was 4.58% and the inhibition ([5]; measured here: with BGB IC20, at 5 µM) was -11%. The inhibition ([5]; measured here: with cisplatin IC20, at 0.5 µM) was -9.52%, the inhibition ([5]; measured here: with cisplatin IC20, at 5 µM) was -7.57% and the inhibition ([5]; single agent, at 5 µM) was 22.7%. For the same compound, the inhibition ([6]; at 0.5 µM) was 2.92% (inactive), the inhibition ([6]; measured here: combination with BGB at IC20, at 0.5 µM) was 26.1% and the inhibition ([6]; measured here: combination with cisplatin at IC20, at 0.5 µM) was 6.9%. The inhibition ([7]; at 0.5 µM) was 3.15% (inactive), the inhibition ([7]; measured here: combo with BGB at IC20, at 0.5 µM) was 0.099% and the inhibition ([7]; measured here: combo with cisplatin at IC20, at 0.5 µM) was 2.13%. The inhibition ([8]; at 0.5 µM) was 4.47% (inactive), the inhibition ([8]; measured here: inhibition with BGB combination, at 0.05 µM) was 5.84% and the inhibition ([8]; measured here: inhibition with cisplatin combination, at 0.05 µM) was 2.18%. For the same compound, the inhibition ([9]; at 0.5 µM) was -4.49% (inactive), the inhibition [9, 19] was 5.98% and the inhibition [9, 20] was 6.31%. For the same compound, the inhibition ([10]; at 0.5 µM) was -1.28% (inactive), the inhibition ([10]; measured here: BGB combination, at 0.5 µM) was -4.71% and the inhibition ([10]; measured here: BGB combination, at 5 µM) was -7.63%. For the same compound, the inhibition ([10]; measured here: cisplatin combination, at 0.5 µM) was -0.109%, the inhibition ([10]; measured here: cisplatin combination, at 5 µM) was -1.88% and the inhibition ([11]; BGB combination, concentration series, at 5 µM) was -4.85%. For the same compound, the inhibition ([11]; at 0.5 µM) was 3.74% (inactive), the inhibition ([11]; cisplatin combination, concentration series, at 5 µM) was 16.5% and the inhibition [12] was 6.72% (inactive). The inhibition ([12]; measured here: combo with BGB IC20) was 20.5%, the inhibition ([12]; measured here: combo with cisplatin IC20) was 9.45% and the inhibition ([13]; at 0.5 µM) was 8.59% (inactive). The inhibition ([13]; cisplatin combination, at 0.5 µM) was 9.78%, the inhibition ([13]; cisplatin combination, at 5 µM) was 1.82% and the inhibition ([13]; measured here: BGB IC40 combination 0.05 uM, at 0.05 µM) was 2.2%. The inhibition ([13]; single agent, at 5 µM) was 14.4%, the inhibition ([14]; at 0.5 µM) was -5.37% (inactive) and the inhibition ([14]; cisplatin combo, at 5 µM) was 23.5%. For the same compound, the inhibition ([14]; measured here: BGB IC40 combination, at 0.05 µM) was 5.44%, the inhibition [14, 19] was 22% and the inhibition ([14]; single agent, at 5 µM) was -15.4%. For the same compound, the inhibition ([15]; at 0.5 µM) was -23% (inactive), the inhibition [15, 17] was -43.7% and the inhibition [15, 18] was -12.7%. The inhibition ([15]; single agent, at 0.05 µM) was 0.433% and the inhibition ([15]; single agent, at 5 µM) was 16.3%.
